An excerpt weighted towards active compounds, which were near 7.4% of everything screened.
ELG1 genotox: qHTS screen for small molecules that induce genotoxicity in human embryonic kidney (HEK293T) cells expressing luciferase-tagged ELG1; HEK293T ELG1-luciferase reporter, luminescence, 16 h; Potency, µM (top dose mostly 46 µM), most hits filed as activators; 330,000 compounds, 1.3% hits; AID 504466, 2011; also: nearly all actives have a fitted effect of over 60% in size
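HEK293T cells expressing luciferase-tagged ELG1 were treated with compound or DMSO for 16 hr at 37°C. Luciferase activity was then read after 30 min with ONE-Glo at room temperature; rising signal flags genetic stress.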
SMN2 splice up: qHTS Assay for Enhancers of SMN2 Splice Variant Expression; HEK293 SMN2-luciferase splicing reporter, luminescence, 30-36 h; Potency, µM (titrated, usually from 46.1 µM), hits mostly activators; 210,000 compounds, 2.8% hits; AID 1458, 2008; also: nearly all actives have a fitted effect of over 55% in size
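HEK293 cells carry an SMN2 minigene-luciferase reporter in which exon 7 inclusion puts luciferase in frame. Cells were seeded at 2000 cells/well, attached for 10-12 hours, then exposed to compounds for 30-36 hours at 37C before ONE-Glo luminescence.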
NPC1 promoter act: qHTS Assay for NPC1 Promoter Activators; Huh7 NPC1 promoter luciferase reporter, 24 h; 320,000 compounds, 2.4% hits; Potency, µM (top dose mostly 9.22 µM), hits mostly activators; also: nearly all actives have a fitted effect of over 60% in size
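Luminescence read-out of NPC1 promoter-driven luciferase in stably transfected Huh7 cells; compounds delivered in DMSO and left 24 h at 37C, 5% CO2, qHTS titration format.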
Rab9 promoter act: qHTS Assay for Rab9 Promoter Activators; Potency, µM (highest dose often 9.22 µM), actives largely listed as activators; Huh7 Rab9 promoter-luciferase reporter, luminescence, 24 h; 320,000 compounds, 2.8% hits; also: nearly all actives have a fitted effect of over 60% in size
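Measured in stably transfected Huh7 cells bearing a Rab9 promoter–luciferase construct: 24 h compound treatment at 37 °C, followed by luminescence detection.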
FLuc counter: qHTS profiling assay for firefly luciferase inhibitor/activator using purifed enzyme and Km concentrations of substrates (counterscreen for miR-21 project). purified FLuc, Km substrates, luminescence inhibition. Potency, µM (series often up to 57.5 µM), usual class: inhibitors. 360,000 compounds, 6.9% hits; also: nearly all actives have a fitted effect of over 55% in size
Target sequence (P08659 whole entry, looked up): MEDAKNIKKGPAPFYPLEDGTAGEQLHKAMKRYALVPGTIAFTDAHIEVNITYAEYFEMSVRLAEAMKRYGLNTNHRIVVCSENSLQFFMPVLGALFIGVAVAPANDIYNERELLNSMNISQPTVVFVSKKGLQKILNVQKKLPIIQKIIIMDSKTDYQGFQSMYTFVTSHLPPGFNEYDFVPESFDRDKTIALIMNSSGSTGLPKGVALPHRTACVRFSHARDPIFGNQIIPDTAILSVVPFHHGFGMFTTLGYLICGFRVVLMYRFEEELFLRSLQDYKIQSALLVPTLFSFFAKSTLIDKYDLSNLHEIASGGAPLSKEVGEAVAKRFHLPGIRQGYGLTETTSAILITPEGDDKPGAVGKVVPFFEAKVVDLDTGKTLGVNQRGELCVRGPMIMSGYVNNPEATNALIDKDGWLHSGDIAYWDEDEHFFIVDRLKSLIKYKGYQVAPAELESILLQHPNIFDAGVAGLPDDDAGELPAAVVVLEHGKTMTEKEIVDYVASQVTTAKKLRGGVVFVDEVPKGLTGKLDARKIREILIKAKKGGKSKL
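Purified P. pyralis luciferase (10nM final) with 10uM D-luciferin and 10uM ATP (Km levels) in 50mM Tris acetate pH 7.5, 10mM Mg acetate, 0.01% Tween-20, 0.05% BSA; qHTS 6-point titration, ~60 µM downward; luminescence read.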
Luc counter: Counterscreen for Luciferase (Kinase-Glo TM) Inhibition | Luciferin 4-monooxygenase (Photuris pensylvanica), Q27757 | Kinase-Glo luciferase, ATP luminescence, 8 min | Potency, µM (series often up to 38.3 µM), usual class: inhibitors | 200,000 compounds, 0.28% hits | AID 1379, 2008; also: nearly all actives have a fitted effect of over 60% in size
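Compound is pinned into ATP-containing buffer (10 uM ATP, imidazole pH 7.2, 7 mM MgCl2). Kinase-Glo luciferase reagent is then added. Light output is recorded following an 8-min room-temperature incubation.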
Large screens that a line does not name were inactive. Calls follow the shape of the dose curve; as a rule, active = well fitted curve in the direction sought with a large enough effect; inconclusive = small, poorly fitted or top-dose-only effect, or another doubt; inactive = no such curve, though single readings can be large; an effect the other way counts as inactive or inconclusive.

COc1ccc(-c2nc3cnc(N4CCNCC4)nc3n(C3CC3)c2=O)cc1	none (no result: ELG1 genotox, NPC1 promoter act, Rab9 promoter act, FLuc counter)
Cc1ccc(S(=O)(=O)n2nc(-c3ccco3)nc2N)cc1	none (no result: SMN2 splice up)
Cc1ccc(Cl)c(NC(=O)COC(=O)c2nn(C)c(=O)c3ccccc23)c1Cl	none (no result: SMN2 splice up, Luc counter)
Cc1nc(-c2coc3c(O)c(O)ccc3c2=O)cs1	SMN2 splice up 22µM (no result: ELG1 genotox, NPC1 promoter act, Rab9 promoter act, FLuc counter)
O=C(Nc1ccccc1)c1ccc(Br)o1	FLuc counter inconclusive
Oc1ccc2ccccc2c1C=NCc1cn2ccsc2n1	FLuc counter 19µM
CCc1nc(-c2cc3ccc(C)cc3[nH]c2=O)no1	ELG1 genotox inconclusive, SMN2 splice up inconclusive, Rab9 promoter act inconclusive, FLuc counter 15µM
COc1ccc(Nc2oc(-c3ccc(OC)cc3)nc2C#N)cc1	ELG1 genotox inconclusive, NPC1 promoter act inconclusive, Rab9 promoter act 3.55µM, FLuc counter 2.39µM (no result: SMN2 splice up, Luc counter)
CNC(=O)c1c(Cl)cnn1-c1ccc(C)cc1	ELG1 genotox inconclusive, NPC1 promoter act 2.2µM, Rab9 promoter act 3.2µM, FLuc counter 12µM (no result: SMN2 splice up, Luc counter)
CCOc1ccc(-c2ccc(SCC)nn2)cc1	ELG1 genotox 1.16µM, SMN2 splice up 4.47µM, NPC1 promoter act 0.708µM, Rab9 promoter act 0.631µM, FLuc counter 1.2µM, Luc counter inconclusive
COc1cc(/C=N/OCC(=O)NC23CC4CC(CC(C4)C2)C3)ccc1OCc1ccccc1	FLuc counter 15µM (no result: SMN2 splice up, Luc counter)
C=CCN1C(=O)C2(OCCCO2)c2cc(Cl)ccc21	none (no result: SMN2 splice up, Luc counter)
CC(=O)N1N=C(c2ccc(C)o2)CC1c1cccc(F)c1 (centres undefined)	none
CCOc1ccc(/C=C/C(=O)c2c(O)c3ccccc3oc2=O)cc1	FLuc counter 11µM
Cc1ccsc1/C=C1\CCc2ccccc2C1=O	ELG1 genotox inconclusive, SMN2 splice up 10µM, NPC1 promoter act inconclusive, Rab9 promoter act 0.794µM, FLuc counter 0.19µM, Luc counter 10µM
COCCc1ccc(OC[C@H](O)CNC(C)C)cc1	none (no result: ELG1 genotox, NPC1 promoter act, Rab9 promoter act, FLuc counter)
CC1CCC(C(C)C)C(=O)/C1=C/c1ccc(N)cc1 (centres undefined)	ELG1 genotox inconclusive, NPC1 promoter act 1.6µM, Rab9 promoter act 1.6µM, FLuc counter 11µM (no result: SMN2 splice up, Luc counter)
COc1ccc(C(=O)Nc2ccccc2C(=O)Nc2cccnc2)cc1	ELG1 genotox inconclusive, FLuc counter 4.3µM (no result: SMN2 splice up, Luc counter)
CCOc1ccc(NC(=O)CN(C)C(=O)c2cccnc2Sc2ccc(C)c(C)c2)cc1OCC	none (no result: SMN2 splice up, Luc counter)
CCCC(C(=O)NC(C)(C)C)N(Cc1ccc(F)cc1)C(=O)c1snc(C(N)=O)c1N (centres undefined)	none (no result: SMN2 splice up, Luc counter)
CN1CCc2c(sc(/N=C/c3cc(Cl)ccc3O)c2C#N)C1	ELG1 genotox 16.4µM, Rab9 promoter act inconclusive, FLuc counter 2.39µM (no result: SMN2 splice up, Luc counter)
O=C(NC1CCCC1)c1cc(-c2ccc(F)cc2)on1	ELG1 genotox 4.61µM, NPC1 promoter act 1µM, Rab9 promoter act 1.78µM, FLuc counter 4.78µM (no result: SMN2 splice up, Luc counter)
C/C(CC(=O)Nc1cc(C)ccn1)=N\NC(=O)c1ccc(C(C)(C)C)cc1	FLuc counter 11µM (no result: SMN2 splice up, Luc counter)
CC(=O)c1ccc(NC(=O)C2(c3ccccc3)CCOCC2)cc1	ELG1 genotox inconclusive, NPC1 promoter act 3.2µM, Rab9 promoter act inconclusive, FLuc counter 13µM
O=C(CN1c2ccccc2S(=O)(=O)c2ccccc21)Nc1ccccc1Cl	none (no result: ELG1 genotox, SMN2 splice up, NPC1 promoter act, Rab9 promoter act, Luc counter)
C=CCN=c1scc(C)n1/N=C/c1ccc(O)c(O)c1	ELG1 genotox inconclusive, SMN2 splice up 16µM, FLuc counter 27µM
CCOC(=O)c1cccc(Nc2nc(C)cc(C)n2)c1	SMN2 splice up inconclusive, NPC1 promoter act inconclusive, Rab9 promoter act 4.47µM, FLuc counter inconclusive
Cc1csc2nc(COC(=O)c3ccccc3NC(=O)c3ccc(C(C)(C)C)cc3)cc(=O)n12	FLuc counter 2.7µM (no result: ELG1 genotox, SMN2 splice up, NPC1 promoter act, Rab9 promoter act, Luc counter)
O=C(Nc1nnc(Cc2ccccc2F)s1)c1ccccc1Cl	none (no result: SMN2 splice up, Luc counter)
CN1C(=O)C(CC(=O)NCCc2ccccc2)N(NC(=O)c2ccc(Cl)cc2)C1=S (centres undefined)	none (no result: SMN2 splice up, Luc counter)
Cc1ccsc1C(=O)N/N=C/c1ccc2c(c1)OCO2	ELG1 genotox 2.31µM, SMN2 splice up 2.51µM, NPC1 promoter act 0.708µM, Rab9 promoter act 0.631µM, FLuc counter 1.51µM, Luc counter 2µM
O=C(Nc1sc2c(c1C(=O)NCc1ccco1)CCCC2)c1ccc2c(c1)OCO2	ELG1 genotox 10µM, SMN2 splice up inconclusive, Rab9 promoter act inconclusive, FLuc counter 12µM
CCc1nn(CC(=O)N2CCCCC2)c(=O)c2cc3sc(C)cc3n12	none (no result: ELG1 genotox, NPC1 promoter act, Rab9 promoter act, Luc counter)
Cc1nc2cc(Nc3nnc(-c4ccccc4)c4ccccc34)ccc2n1C	ELG1 genotox inconclusive, NPC1 promoter act 3.5µM, Rab9 promoter act inconclusive, FLuc counter 0.67µM (no result: SMN2 splice up, Luc counter)
COCCn1c(C)cc(C(=O)COc2ccc(N(C)S(=O)(=O)c3ccc(C)cc3)cc2)c1C	FLuc counter inconclusive (no result: SMN2 splice up, Luc counter)
O=C(NNC(=O)c1ccccc1OCc1ccc(F)cc1)c1ccccc1O	FLuc counter 26.9µM (no result: SMN2 splice up, Luc counter)
N#C/C(=C\c1ccc(-c2cccc([N+](=O)[O-])c2)o1)c1nnc(N2CCOCC2)n1-c1ccccc1	none
Cc1ccccc1NCc1nc2ccccc2n1C	ELG1 genotox 4.1µM, NPC1 promoter act 1.4µM, Rab9 promoter act 2µM, FLuc counter 4.3µM (no result: SMN2 splice up, Luc counter)
COC(=O)c1ccc2c(c1)C(C)(C)C(/C=C/c1ccccc1O)=[N+]2C	ELG1 genotox inconclusive, FLuc counter 15µM, Luc counter 4.5µM
O=C(c1cc(-c2ccncc2)nc2ccccc12)N1CCOCC1	none (no result: SMN2 splice up, Luc counter)

Screening data deposited in PubChem by National Center for Advancing Translational Sciences (NCATS).
